# Data reported in PubChem BioAssay (NCI).
# Compounds without any hit were thinned out: in the full panel of roughly 83,000, 20% have a hit.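 48-hour exposure, single concentration, 96-well plates; percent growth endpoint where 0 means no net growth. Active: below 10.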 Unmarked numbers belong to inactive results. The source made the active and inactive calls.
# Experiments:
# Test in all cases: NCI-60 one-dose screen, 48 h (100 = growth as untreated, 0 = no growth, -100 = all killed)
# Conditions in all cases: 10 µM
# [1] = system: NCI-H23 lung
# [2] = system: NCI-H226 lung
# [3] = system: HOP-62 NSCLC
# [4] = system: NCI-H460 lung
# [5] = system: HOP-92 NSCLC
# [6] = system: NCI-H522 lung
# [7] = system: A549/ATCC NSCLC
# [8] = system: 786-0 renal
# [9] = system: COLO 205 colon
# [10] = system: DU-145 prostate
# [11] = system: K-562 leukemia
# [12] = system: MALME-3M melanoma
# [13] = system: MDA-MB-231 breast
# [14] = system: RXF 393 renal
# [15] = system: SF-268 CNS
# [16] = system: SF-295 CNS
# [17] = system: SF-539 CNS
# [18] = system: UACC-257 melanoma
# [19] = system: M14 melanoma
SMILES,growth [1],growth [2],growth [3],growth [4],growth [5],growth [6],growth [7],growth [8],growth [9],growth [10],growth [11],growth [12],growth [13],growth [14],growth [15],growth [16],growth [17],growth [18],growth [19]
Cc1ccc(NCCN(C)CC(C)O)c2c(=O)c3ccc(Cl)cc3sc12 (stereo unspecified),65.7%,85.3%,87.1%,0.284% (active),34.3%,57.4%,39.6%,47.3%,-78% (active),59.7%,-61.2% (active),-24.2% (active),-16.4% (active),22.9%,58.4%,82.6%,81.5%,24.7%,-74.7% (active)
OCC1OC(n2ccc3c(NO)ncnc32)C(O)C1O (stereo unspecified),-56.3% (active),-10.3% (active),-21.6% (active),-27.7% (active),-16.3% (active),-30.1% (active),-10.9% (active),-7.13% (active),-91.1% (active),-16.6% (active),-11.4% (active),-69.2% (active),-20% (active),-32.7% (active),-14.3% (active),-15.4% (active),-44% (active),-57.3% (active),-89.7% (active)
C=CCn1c(SCC(=O)Nc2ccc(C(=O)/C=C/c3ccc(Cl)cc3)cc2)nnc1-c1cc(-c2ccccc2)nc2ccccc12,66.3%,73.6%,86.1%,98.6%,91.5%,60.5%,89.7%,86.7%,99.5%,95.6%,27.6%,87.1%,58.3%,63.9%,76%,102%,69.8%,93.4%,76.3%
CC1CCCC(C(=O)O)C1C(=O)O (stereo unspecified),98.1%,96.7%,87.7%,104%,86.1%,80.8%,78.3%,94%,102%,114%,87.6%,87.8%,92.8%,94.5%,105%,94.8%,97.8%,80.8%,94.7%
